A selection: hits, their analogues and other compounds. The true share with any hit is near 4.8%.
hgDAF12 agonist = agonists of H. glycines DAF-12 nuclear receptor | HEK293 GAL4-hgDAF12 UAS-luciferase reporter, agonist luminescence; normalized to butyrate control | 370,000 tested, 1.8% active | activation, % at 6.8 µM;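 active means activation above a cutoff set at the mean of all screened compounds plus 3 SD, cut at about 10% in these data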;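 further: 0% = DMSO wells and 100% = sodium butyrate wells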
DAX1 inh-1 = inhibitors of human orphan nuclear receptor DAX1 (NR0B1) | HEK293 Gal4-DAX1 luciferase reporter, luminescence | inhibition, % at 6.75 µM | 340,000 tested, 0.99% active;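 active means inhibition above the mean over all tested compounds plus 3 SD, cut at about 4.2% in these data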;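 further: 0% = DAX1-transfected cells with DMSO and 100% = empty-vector control cells with DMSO; inhibition shows as a rise in luminescence from relieved DAX1 repression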
Target sequence (P51843 207-470 limits assumed): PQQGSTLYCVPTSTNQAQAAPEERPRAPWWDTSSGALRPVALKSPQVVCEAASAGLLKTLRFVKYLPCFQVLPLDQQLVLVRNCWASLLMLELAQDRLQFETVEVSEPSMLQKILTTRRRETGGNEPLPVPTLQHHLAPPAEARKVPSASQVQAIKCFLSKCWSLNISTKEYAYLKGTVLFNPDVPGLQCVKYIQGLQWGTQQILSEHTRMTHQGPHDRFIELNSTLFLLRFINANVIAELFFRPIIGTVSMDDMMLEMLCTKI
ssDAF12 agonist = activates DAF-12 receptor from parasite S. stercoralis; 370,000 tested, 1% active; HEK293 ssDAF-12/GRIP1 lit1-tk-luc reporter, luminescence; % of 3 µM dafachronic acid response; AID 652126; activation, % at 6.8 µM;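 active means activation above the mean over all tested compounds plus 3 SD, cut at about 0.9% in these data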;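 further: 0% = DMSO-only wells and 100% = 3 µM delta7-dafachronic acid wells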
DAX1 inh-2 = blocks DAX1 repression of SF-1 activated StAR promoter. HEK293T StAR-luciferase reporter, SF-1/DAX-1 repression relief. inhibition, % at 6.8 µM. 370,000 tested, 1.1% active;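 active means inhibition above the mean over all tested compounds plus 3 SD, cut at about 3.6% in these data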;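 further: 0% = DAX-1 cells with DMSO and 100% = cells lacking DAX-1 with DMSO; higher inhibition means more luminescence from relief of DAX-1 repression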
SMARCA2 act = activators of SMARCA2 function. MG213 cells, MMTV-luciferase reporter, dexamethasone, overnight. activation, % at 9.1 µM. 370,000 tested, 1% active; in the data active means activation above about 7.8%;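 further: 0% = vehicle wells and 100% = reference activator wells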
hcDAF-12 act = H. contortus DAF-12 activation, primary screen. HEK293 hcDAF-12 lit1-tk-luc reporter, luminescence; 0% DMSO, 100% Δ7-dafachronic acid. activation, % at 6.8 µM. 370,000 tested, 1.4% active. AID 652067;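 active means activation above the mean of all tested compounds plus 3 SD, cut at about 5.5% in these data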;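 further: 100% = response to 3 µM Δ7-dafachronic acid high control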
The depositor's hits bear a star.

`Cc1ccc(-c2csc(-c3ccncc3)n2)cc1` gave hgDAF12 agonist 11*, DAX1 inh-1 1, ssDAF12 agonist -1, DAX1 inh-2 0, SMARCA2 act -1 and hcDAF-12 act 4.
`N/C(=N\OC(=O)Cc1ccccc1[N+](=O)[O-])c1ccccn1` gave hgDAF12 agonist 0, DAX1 inh-1 0, ssDAF12 agonist -2, DAX1 inh-2 0, SMARCA2 act -2 and hcDAF-12 act 0.
For Cc1cc2occ(CC(=O)NNC(=O)c3ccccc3)c2cc1C the results were hgDAF12 agonist 0, DAX1 inh-1 -1, ssDAF12 agonist -1, DAX1 inh-2 -1, SMARCA2 act 1 and hcDAF-12 act -2.
`Cc1c(C)[n+](=O)c2c(n1[O-])C(Br)CCC2Br` (stereo not given) gave hgDAF12 agonist 0, DAX1 inh-1 2, ssDAF12 agonist -1, DAX1 inh-2 0, SMARCA2 act 0 and hcDAF-12 act 0.
`COc1ccc(C(C#N)=Cc2ccc(NC(C)=O)cc2)cc1` gave hgDAF12 agonist 6, DAX1 inh-1 1, ssDAF12 agonist -1, DAX1 inh-2 3.7*, SMARCA2 act 3 and hcDAF-12 act 0.
C=CCn1c(C)nc2c(sc3nc4c(cc32)COC(C)(C)C4)c1=O was read as hgDAF12 agonist 13*, DAX1 inh-1 4.7*, ssDAF12 agonist 0, DAX1 inh-2 1, SMARCA2 act 2 and hcDAF-12 act 4.
For COc1ccc(N2CC(O)=C(c3nc(-c4ccccc4)cs3)C2=N)cc1 the results were hgDAF12 agonist 2, DAX1 inh-1 -1, ssDAF12 agonist -1, DAX1 inh-2 0, SMARCA2 act -4 and hcDAF-12 act 1.
For CC(C(=O)Nc1nncs1)N1C(=O)C2C3C=CC(C3)C2C1=O (stereo not given) the results were hgDAF12 agonist -2, DAX1 inh-1 -1, ssDAF12 agonist -1, DAX1 inh-2 0, SMARCA2 act -1 and hcDAF-12 act -1.
COc1ccc(CN2CCN(S(=O)(=O)c3ccccc3)CC2)cc1Br was read as hgDAF12 agonist -2, DAX1 inh-1 0, ssDAF12 agonist 1.4*, DAX1 inh-2 0, SMARCA2 act 1 and hcDAF-12 act -3.
For COc1ccc(Cl)cc1N1C(=O)CC(Sc2ccccc2N)C1=O (stereo not given) the results were hgDAF12 agonist 3, DAX1 inh-1 1, ssDAF12 agonist 1.6*, DAX1 inh-2 0, SMARCA2 act -5 and hcDAF-12 act -1.
For Cc1cnc(C(=O)NCCc2ccc(Cl)cc2)cn1 the results were hgDAF12 agonist 6, DAX1 inh-1 0, ssDAF12 agonist -1, DAX1 inh-2 4.0*, SMARCA2 act 3 and hcDAF-12 act 1.
Screening COCCNC(=O)C(=O)N/N=C/c1cccs1 returned hgDAF12 agonist 2, DAX1 inh-1 2, ssDAF12 agonist 0, DAX1 inh-2 1, SMARCA2 act -2 and hcDAF-12 act 3.
CC1CCN(CCCNC(=O)c2cc3c(=O)n(C)c4ccccc4c3n2C)CC1 was read as hgDAF12 agonist 2, DAX1 inh-1 6.0*, ssDAF12 agonist -1, DAX1 inh-2 4.7*, SMARCA2 act 0 and hcDAF-12 act 3.
`Cc1ccc(C)c(S(=O)(=O)N2CCN(C(=O)CCC(=O)NCc3ccc(Cl)cc3)CC2)c1` gave hgDAF12 agonist -1, DAX1 inh-1 -1, ssDAF12 agonist -2, DAX1 inh-2 0, SMARCA2 act -4 and hcDAF-12 act -1.
Screening O=C1CC(Sc2ncccn2)C(=O)N1c1ccccc1C(F)(F)F (stereo not given) returned hgDAF12 agonist -1, DAX1 inh-1 -1, ssDAF12 agonist -1, DAX1 inh-2 -1, SMARCA2 act -4 and hcDAF-12 act 0.
`C=CCNC(=O)c1cc2sccc2n1C` gave hgDAF12 agonist 1, DAX1 inh-1 1, ssDAF12 agonist -1, DAX1 inh-2 0, SMARCA2 act -1 and hcDAF-12 act 0.
O=C(O)c1ccc(S(=O)(=O)N2CCCCCCC2)cc1 was read as hgDAF12 agonist 0, DAX1 inh-1 0, ssDAF12 agonist -1, DAX1 inh-2 0, SMARCA2 act 0 and hcDAF-12 act 0.
Screening COCCN(C(=S)Nc1ccccc1C)C(C)c1ccco1 (stereo not given) returned hgDAF12 agonist -2, DAX1 inh-1 2, ssDAF12 agonist 0, DAX1 inh-2 0, SMARCA2 act 2 and hcDAF-12 act -1.
Screening Cc1c(C(=O)NN)sc(=S)n1C returned hgDAF12 agonist 1, DAX1 inh-1 2, ssDAF12 agonist -2, DAX1 inh-2 0, SMARCA2 act -4 and hcDAF-12 act 0.
For COc1ccc(-n2c(Cc3cc(=O)[nH]c(=O)[nH]3)nnc2SCC(=O)N2CCC(C)CC2)cc1 the results were hgDAF12 agonist -1, DAX1 inh-1 2, ssDAF12 agonist -1, DAX1 inh-2 0, SMARCA2 act -1 and hcDAF-12 act 0.
Screening CCOC(=O)c1cccc(NC(=O)CN(C)S(=O)(=O)c2cc(OC)ccc2OC)c1 returned hgDAF12 agonist 1, ssDAF12 agonist -1, DAX1 inh-2 -1, SMARCA2 act -2 and hcDAF-12 act -3.
Cc1cc2ccccc2n1CCNC(=O)c1cccs1 was read as hgDAF12 agonist 9, DAX1 inh-1 0, ssDAF12 agonist 1.6*, DAX1 inh-2 2, SMARCA2 act 2 and hcDAF-12 act 6.
For O=C(Nc1ccccc1C(=O)Nc1ccccc1)c1ccccc1F the results were hgDAF12 agonist 0, DAX1 inh-1 0, ssDAF12 agonist -1, DAX1 inh-2 0, SMARCA2 act -2 and hcDAF-12 act 0.
CCOC(=O)c1cc2c(=O)c3ccccc3oc2nc1C was read as hgDAF12 agonist 11*, DAX1 inh-1 2, ssDAF12 agonist -1, DAX1 inh-2 1, SMARCA2 act 7 and hcDAF-12 act 3.
For CSc1nsc(SCC(=O)NC2CCCCC2)n1 the results were hgDAF12 agonist 3, DAX1 inh-1 0, ssDAF12 agonist 0, DAX1 inh-2 1, SMARCA2 act 3 and hcDAF-12 act 5.6*.
C=CCNC(=O)c1ccsc1N was read as hgDAF12 agonist 2, ssDAF12 agonist -1, DAX1 inh-2 4.2*, SMARCA2 act -4 and hcDAF-12 act 1.
CCOCCCNCC(O)c1ccccc1 (stereo not given) was read as hgDAF12 agonist -1, DAX1 inh-1 2, ssDAF12 agonist -1, DAX1 inh-2 1, SMARCA2 act -1 and hcDAF-12 act 0.

Bioassay records as filed in PubChem.
